compound: C#CCNC(=O)CCSSCCC(=O)NCCc1ccc(C=O)c(C=O)c1; assay: lysine labeling ratio R10:1 (500 µM / 50 µM probe), SILAC-ABPP in living cells; higher = lower intrinsic lysine reactivity toward the probe, active = 2 or less; conditions: HeLa; probe concentrations 500 vs 50 µM
Method in brief: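 An alkyne-tagged lysine probe with a disulfide linker labelled living HeLa cells in PBS at room temperature at either 50 µM or 500 µM, using SILAC light and heavy cells in forward and reverse label swaps. Lysates were mixed, clicked to biotin-azide, trypsin-digested, enriched on neutravidin, DTT-released, alkylated and measured by LC-MS/MS on a TIMS-TOF Pro. Each lysine's R is the filtered median high-probe/low-probe MS1 peptide ratio, combined as the median over forward and reverse replicates, with 20 as the upper limit.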

Chain of UniProt Q15149 (Q15149 whole entry): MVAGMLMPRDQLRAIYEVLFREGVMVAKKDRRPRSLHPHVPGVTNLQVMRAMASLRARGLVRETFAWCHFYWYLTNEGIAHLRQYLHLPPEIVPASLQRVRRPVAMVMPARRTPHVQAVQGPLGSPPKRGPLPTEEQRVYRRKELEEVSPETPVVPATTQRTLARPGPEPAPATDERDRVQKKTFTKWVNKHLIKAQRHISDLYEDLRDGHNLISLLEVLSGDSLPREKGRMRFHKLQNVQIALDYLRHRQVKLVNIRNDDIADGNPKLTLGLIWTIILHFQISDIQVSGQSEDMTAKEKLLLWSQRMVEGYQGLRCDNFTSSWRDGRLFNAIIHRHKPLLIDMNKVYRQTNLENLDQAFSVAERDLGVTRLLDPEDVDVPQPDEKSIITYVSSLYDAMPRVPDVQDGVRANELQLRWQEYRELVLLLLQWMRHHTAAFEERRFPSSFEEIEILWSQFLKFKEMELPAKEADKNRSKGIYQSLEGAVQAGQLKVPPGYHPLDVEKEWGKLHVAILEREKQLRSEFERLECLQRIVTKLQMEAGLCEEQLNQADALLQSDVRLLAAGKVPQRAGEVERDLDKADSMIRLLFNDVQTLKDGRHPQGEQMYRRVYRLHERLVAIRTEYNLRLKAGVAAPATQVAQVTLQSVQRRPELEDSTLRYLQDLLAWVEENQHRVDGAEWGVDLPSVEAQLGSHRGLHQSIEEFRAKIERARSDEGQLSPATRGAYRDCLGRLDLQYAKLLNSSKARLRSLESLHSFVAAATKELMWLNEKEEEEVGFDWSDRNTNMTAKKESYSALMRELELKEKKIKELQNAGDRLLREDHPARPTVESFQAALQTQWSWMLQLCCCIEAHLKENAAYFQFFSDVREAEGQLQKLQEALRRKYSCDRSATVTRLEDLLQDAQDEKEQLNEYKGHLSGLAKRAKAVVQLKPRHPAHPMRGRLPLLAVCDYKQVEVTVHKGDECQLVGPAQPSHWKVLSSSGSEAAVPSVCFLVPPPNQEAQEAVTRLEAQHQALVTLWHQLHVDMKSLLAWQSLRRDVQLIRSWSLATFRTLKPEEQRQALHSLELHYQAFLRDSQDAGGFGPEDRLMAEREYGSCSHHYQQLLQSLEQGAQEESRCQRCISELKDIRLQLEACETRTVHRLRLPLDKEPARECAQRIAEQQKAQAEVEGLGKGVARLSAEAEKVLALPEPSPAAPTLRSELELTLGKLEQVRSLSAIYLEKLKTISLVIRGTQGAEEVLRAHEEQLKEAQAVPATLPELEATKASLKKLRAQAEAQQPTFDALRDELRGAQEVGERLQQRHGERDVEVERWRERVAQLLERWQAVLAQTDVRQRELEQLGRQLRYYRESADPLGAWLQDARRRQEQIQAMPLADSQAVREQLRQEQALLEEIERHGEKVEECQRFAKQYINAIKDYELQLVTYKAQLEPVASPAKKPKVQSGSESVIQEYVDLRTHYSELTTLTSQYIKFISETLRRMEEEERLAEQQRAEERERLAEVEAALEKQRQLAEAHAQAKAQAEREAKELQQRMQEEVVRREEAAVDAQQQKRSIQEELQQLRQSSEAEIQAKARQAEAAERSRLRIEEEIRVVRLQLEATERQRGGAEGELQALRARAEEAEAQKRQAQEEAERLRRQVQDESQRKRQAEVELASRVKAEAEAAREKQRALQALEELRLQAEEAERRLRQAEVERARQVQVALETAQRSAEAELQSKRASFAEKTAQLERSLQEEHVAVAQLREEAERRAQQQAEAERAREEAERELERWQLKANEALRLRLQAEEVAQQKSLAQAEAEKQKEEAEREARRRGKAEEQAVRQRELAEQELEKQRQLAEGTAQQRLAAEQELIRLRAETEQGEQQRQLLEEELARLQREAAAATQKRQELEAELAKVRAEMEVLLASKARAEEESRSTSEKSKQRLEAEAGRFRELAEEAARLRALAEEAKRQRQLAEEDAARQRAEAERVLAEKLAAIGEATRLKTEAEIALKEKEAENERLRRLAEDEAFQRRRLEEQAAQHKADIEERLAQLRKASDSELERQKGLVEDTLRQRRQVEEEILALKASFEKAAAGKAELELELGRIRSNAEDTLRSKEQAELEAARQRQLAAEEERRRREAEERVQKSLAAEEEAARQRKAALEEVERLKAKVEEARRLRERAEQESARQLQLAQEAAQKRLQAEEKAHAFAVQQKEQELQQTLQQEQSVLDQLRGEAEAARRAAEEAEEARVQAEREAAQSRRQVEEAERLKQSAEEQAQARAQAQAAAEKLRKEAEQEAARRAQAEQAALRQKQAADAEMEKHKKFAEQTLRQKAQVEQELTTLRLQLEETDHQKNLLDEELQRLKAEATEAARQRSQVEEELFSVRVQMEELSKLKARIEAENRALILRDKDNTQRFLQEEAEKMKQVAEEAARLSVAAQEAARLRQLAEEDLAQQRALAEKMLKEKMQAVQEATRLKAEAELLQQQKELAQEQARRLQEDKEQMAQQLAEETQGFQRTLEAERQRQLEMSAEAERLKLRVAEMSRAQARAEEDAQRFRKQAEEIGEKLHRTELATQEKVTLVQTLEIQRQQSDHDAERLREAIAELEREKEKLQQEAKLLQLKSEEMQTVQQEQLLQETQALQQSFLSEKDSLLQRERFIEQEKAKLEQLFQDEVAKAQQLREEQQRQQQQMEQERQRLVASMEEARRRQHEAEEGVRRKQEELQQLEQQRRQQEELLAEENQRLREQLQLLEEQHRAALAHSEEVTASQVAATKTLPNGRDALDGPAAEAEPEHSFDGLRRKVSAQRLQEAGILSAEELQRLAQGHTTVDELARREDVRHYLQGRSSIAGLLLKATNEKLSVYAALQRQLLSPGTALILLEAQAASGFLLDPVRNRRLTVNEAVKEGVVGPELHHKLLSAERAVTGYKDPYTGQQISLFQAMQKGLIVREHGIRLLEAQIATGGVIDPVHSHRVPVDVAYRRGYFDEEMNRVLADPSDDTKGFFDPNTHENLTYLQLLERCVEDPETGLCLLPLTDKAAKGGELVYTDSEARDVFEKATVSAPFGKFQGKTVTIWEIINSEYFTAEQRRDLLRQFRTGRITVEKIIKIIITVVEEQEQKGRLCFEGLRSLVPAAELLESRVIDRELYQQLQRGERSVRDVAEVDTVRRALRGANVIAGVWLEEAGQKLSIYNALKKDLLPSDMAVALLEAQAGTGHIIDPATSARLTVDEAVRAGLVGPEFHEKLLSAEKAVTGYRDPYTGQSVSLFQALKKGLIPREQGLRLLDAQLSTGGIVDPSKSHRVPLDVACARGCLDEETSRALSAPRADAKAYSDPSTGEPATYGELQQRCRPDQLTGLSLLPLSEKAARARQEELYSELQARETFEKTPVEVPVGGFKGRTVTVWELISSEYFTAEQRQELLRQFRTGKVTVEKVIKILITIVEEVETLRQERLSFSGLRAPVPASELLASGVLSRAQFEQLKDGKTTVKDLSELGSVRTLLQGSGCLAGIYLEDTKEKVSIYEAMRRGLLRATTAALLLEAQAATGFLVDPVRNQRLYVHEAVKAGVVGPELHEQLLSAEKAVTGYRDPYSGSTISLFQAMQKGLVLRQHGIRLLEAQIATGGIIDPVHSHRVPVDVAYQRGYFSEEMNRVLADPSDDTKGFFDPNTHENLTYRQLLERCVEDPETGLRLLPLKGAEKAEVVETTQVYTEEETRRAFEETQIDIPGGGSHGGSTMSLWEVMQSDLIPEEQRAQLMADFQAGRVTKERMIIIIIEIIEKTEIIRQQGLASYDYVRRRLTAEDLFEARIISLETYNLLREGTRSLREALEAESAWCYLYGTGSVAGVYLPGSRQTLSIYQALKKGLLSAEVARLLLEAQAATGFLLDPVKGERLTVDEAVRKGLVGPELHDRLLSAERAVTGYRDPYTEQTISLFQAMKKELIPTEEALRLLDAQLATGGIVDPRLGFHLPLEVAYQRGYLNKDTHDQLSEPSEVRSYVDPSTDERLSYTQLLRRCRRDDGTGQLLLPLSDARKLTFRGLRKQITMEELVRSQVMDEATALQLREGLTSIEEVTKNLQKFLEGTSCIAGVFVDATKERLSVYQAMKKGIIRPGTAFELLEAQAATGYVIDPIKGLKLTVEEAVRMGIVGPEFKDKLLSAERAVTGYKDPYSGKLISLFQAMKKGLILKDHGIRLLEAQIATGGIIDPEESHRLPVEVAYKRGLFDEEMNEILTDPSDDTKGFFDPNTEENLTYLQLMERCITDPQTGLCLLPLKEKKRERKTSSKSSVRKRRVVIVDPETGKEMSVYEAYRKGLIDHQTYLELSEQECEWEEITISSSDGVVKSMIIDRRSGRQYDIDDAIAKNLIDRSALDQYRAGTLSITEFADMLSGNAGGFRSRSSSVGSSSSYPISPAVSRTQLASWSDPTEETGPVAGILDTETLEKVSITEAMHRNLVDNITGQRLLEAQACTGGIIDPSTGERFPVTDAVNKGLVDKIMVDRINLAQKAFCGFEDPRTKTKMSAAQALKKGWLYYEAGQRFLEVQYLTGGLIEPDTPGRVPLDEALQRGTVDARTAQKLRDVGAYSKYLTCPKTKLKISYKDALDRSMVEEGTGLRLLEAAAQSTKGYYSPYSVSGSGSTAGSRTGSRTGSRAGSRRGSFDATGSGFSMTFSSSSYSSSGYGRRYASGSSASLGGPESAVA
Chain of UniProt P16949 (P16949 whole entry): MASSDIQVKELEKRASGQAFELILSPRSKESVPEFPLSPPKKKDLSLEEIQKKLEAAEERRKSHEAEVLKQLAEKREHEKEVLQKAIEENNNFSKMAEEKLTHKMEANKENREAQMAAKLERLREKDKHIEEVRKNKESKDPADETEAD
Chain of UniProt P25445 (P25445 whole entry): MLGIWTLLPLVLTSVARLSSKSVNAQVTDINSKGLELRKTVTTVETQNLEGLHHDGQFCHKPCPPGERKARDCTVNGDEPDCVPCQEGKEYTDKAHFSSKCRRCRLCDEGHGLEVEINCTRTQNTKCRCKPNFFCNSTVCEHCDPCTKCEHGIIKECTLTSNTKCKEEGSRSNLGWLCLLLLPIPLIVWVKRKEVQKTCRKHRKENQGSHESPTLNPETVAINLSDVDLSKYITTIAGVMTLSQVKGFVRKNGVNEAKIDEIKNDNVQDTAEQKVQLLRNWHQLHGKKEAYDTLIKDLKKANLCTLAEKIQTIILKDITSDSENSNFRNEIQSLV

Row | Target | lysine labeling ratio R10:1
1 | TNFRSF10A (lysine site: K191) (UniProt O00220) | 6.6 (inactive)
2 | MET (lysine site: K189) (UniProt P08581) | 3.58 (inactive)
3 | LY6D (lysine site: K46) (UniProt Q14210) | 1.33 (active)
4 | PDIA4 (lysine site: K582) (UniProt P13667) | 2.17 (inactive)
5 | MARS (lysine site: K726) (UniProt P56192) | 0.748 (active)
6 | UniProt Q15149 (lysine site: K4140) | 3.87 (inactive)
7 | FAS (lysine site: K126) (UniProt P25445) | 2.16 (inactive)
8 | RPL28 (lysine site: K135) (UniProt P46779) | 3.84 (inactive)
9 | ENO1 (lysine site: K422) (UniProt P06733) | 2.65 (inactive)
10 | RPL4 (lysine site: K182) (UniProt P36578) | 1.85 (active)
11 | SLC4A7 (lysine site: K890) (UniProt Q9Y6M7) | 4.29 (inactive)
12 | MSLN (lysine site: K306) (UniProt Q13421) | 1.74 (active)
13 | GANAB (lysine site: K48) (UniProt Q14697) | 3.47 (inactive)
14 | CCT6A (lysine site: K530) (UniProt P40227) | 4.16 (inactive)
15 | UniProt Q13620 (lysine site: K903) | 3.24 (inactive)
16 | EEF2 (lysine site: K426) (UniProt P13639) | 3.49 (inactive)
17 | UniProt P21589 (lysine site: K433) | 3.8 (inactive)
18 | MYH9 (lysine site: K1631) (UniProt P35579) | 1.9 (active)
19 | UniProt Q15149 (lysine site: K4584) | 0.906 (active)
20 | CD58 (lysine site: K60) (UniProt P19256) | 6.36 (inactive)

Row | Target | lysine labeling ratio R10:1
21 | MYH9 (lysine site: K1024) (UniProt P35579) | 1.84 (active)
22 | PTGFRN (lysine site: K522) (UniProt Q9P2B2) | 2.13 (inactive)
23 | MSN (lysine site: K391) (UniProt P26038) | 1.79 (active)
24 | SND1 (lysine site: K177) (UniProt Q7KZF4) | 0.9 (active)
25 | UniProt Q16363 (lysine site: K682) | 1.54 (active)
26 | NUCB1 (lysine site: K302) (UniProt Q02818) | 2.22 (inactive)
27 | STMN1 (lysine site: K119) (UniProt P16949) | 1.62 (active)
28 | TNPO1 (lysine site: K889) (UniProt Q92973) | 1.09 (active)
29 | IGF2R (lysine site: K2338) (UniProt P11717) | 1.29 (active)
30 | ITGB1 (lysine site: K90) (UniProt P05556) | 3.53 (inactive)
31 | ALDOC (lysine site: K111) (UniProt P09972) | 6.08 (inactive)
32 | UniProt P61981 (lysine site: K10) | 4.23 (inactive)
33 | UniProt Q15149 (lysine site: K1175) | 1.67 (active)
34 | CRIM1 (lysine site: K171) (UniProt Q9NZV1) | 2.01 (inactive)
35 | CCT3 (lysine site: K249) (UniProt P49368) | 1.76 (active)
36 | PLOD2 (lysine site: K358) (UniProt O00469) | 2.23 (inactive)
37 | PDCD5 (lysine site: K33) (UniProt O14737) | 4.82 (inactive)
38 | RPS2 (lysine site: K275) (UniProt P15880) | 1.57 (active)
39 | ATAD3B (lysine site: K183) (UniProt Q5T9A4) | 1.8 (active)
40 | ITGA6 (lysine site: K986) (UniProt P23229) | 1.78 (active)
